For part of these data: Results with a measured potency or affinity are listed apart.

Holding throughout (design): scale not given: direction of the effect not stated beside the values
The target of assay [1] is Protein translocase subunit SecA (Escherichia coli (strain K12)) (UniProt P10408). In words: Assay to Identify E. coli SecA ATPase Inhibitors. Format: functional. To be noted: 30 µM.
Assay [2] concerns the target T1, Ubiquitin-activating enzyme e1, putative (Leishmania donovani (strain BPK282A1)) (UniProt E9BSI1).
T1 sequence (whole entry): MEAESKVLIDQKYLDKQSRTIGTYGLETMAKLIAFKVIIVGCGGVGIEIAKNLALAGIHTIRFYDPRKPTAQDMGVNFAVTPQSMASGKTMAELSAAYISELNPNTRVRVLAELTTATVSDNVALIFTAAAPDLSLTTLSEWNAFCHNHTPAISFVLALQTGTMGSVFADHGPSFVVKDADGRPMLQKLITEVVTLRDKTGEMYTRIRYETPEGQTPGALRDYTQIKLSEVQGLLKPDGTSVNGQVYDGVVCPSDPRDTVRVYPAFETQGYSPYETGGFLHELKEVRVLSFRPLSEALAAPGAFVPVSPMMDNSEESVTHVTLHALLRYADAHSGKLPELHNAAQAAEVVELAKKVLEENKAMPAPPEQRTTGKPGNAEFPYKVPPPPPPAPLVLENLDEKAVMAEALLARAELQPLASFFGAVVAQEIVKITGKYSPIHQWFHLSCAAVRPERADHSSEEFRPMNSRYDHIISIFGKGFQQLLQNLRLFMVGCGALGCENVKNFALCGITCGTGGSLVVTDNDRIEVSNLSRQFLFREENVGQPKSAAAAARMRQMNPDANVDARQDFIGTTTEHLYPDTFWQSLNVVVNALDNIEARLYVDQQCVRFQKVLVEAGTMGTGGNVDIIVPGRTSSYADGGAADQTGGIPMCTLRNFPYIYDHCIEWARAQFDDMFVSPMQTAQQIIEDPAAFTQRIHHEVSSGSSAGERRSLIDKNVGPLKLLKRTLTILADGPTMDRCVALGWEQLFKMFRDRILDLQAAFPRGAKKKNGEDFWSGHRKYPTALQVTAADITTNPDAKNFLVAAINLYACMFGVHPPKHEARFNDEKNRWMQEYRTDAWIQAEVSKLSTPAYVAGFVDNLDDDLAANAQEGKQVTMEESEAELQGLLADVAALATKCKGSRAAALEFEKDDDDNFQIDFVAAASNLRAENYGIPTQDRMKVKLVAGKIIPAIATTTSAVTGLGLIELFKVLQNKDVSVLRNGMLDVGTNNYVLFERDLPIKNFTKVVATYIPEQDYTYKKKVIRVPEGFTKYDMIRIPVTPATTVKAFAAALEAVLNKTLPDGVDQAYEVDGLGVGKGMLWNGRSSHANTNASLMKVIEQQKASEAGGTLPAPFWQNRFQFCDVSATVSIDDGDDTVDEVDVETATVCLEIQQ
In words: Leishmania donovani Ubiquitin Activating Enzyme (LdE1). To be noted: 30 µM. Format: functional.

Assay [3] addresses AMP-activated protein kinase, AMPK (Homo sapiens) (UniProt P54646+O43741+P54619+Q9UGJ0+Q9Y478+Q13131+Q9UGI9). The assay is described as follows: AMP-dependent Kinase enzyme assay. An in vitro enzyme assay that detects ADP turnover that is directly proportional to AMPK activity. This uses naive AMPK that is activated during the assay with MK-8722. Format: functional. To be noted: 30 µM.

The target in assay [4] is Sialic acid-binding Ig-like lectin 9 (Homo sapiens) (UniProt Q9Y336). The assay is described as follows: Hs-Siglec9 ALPHAscreen SOP 20170721. To be noted: 10 µM.
Chain of Sialic acid-binding Ig-like lectin 9 (Homo sapiens) (Q9Y336 whole entry): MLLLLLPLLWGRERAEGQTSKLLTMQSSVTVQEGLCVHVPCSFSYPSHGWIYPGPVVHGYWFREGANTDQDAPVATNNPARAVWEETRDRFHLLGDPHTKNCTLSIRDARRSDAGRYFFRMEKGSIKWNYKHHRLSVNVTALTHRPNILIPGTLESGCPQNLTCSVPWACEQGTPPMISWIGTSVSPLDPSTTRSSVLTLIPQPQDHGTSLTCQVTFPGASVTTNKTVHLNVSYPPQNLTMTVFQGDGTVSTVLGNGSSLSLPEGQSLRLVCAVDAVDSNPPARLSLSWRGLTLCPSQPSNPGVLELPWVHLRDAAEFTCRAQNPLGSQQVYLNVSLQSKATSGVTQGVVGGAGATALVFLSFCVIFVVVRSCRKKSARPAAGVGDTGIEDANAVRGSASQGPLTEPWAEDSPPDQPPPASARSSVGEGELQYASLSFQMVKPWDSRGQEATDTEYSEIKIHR
Assay [5] has as its system Trypanosoma cruzi. The assay is described as follows: Trypanosoma cruzi phosphomannomutase and mannose-1-phosphate guanylyltransferase assay. Particulars: 10 µM. Format: functional.
Assay [6] has as its target T2, Arginase-2, mitochondrial (Homo sapiens) (UniProt P78540).
T2 sequence (whole entry): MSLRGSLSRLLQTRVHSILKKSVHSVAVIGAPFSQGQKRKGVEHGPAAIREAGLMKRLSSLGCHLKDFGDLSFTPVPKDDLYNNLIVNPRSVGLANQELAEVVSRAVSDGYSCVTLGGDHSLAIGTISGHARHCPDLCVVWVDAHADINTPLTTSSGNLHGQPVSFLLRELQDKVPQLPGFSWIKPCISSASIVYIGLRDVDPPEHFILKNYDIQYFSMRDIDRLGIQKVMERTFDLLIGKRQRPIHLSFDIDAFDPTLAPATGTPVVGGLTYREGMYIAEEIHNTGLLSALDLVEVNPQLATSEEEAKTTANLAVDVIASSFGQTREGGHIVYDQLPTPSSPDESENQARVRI
The assay is described as follows: in vitro enzyme assay to detect the production of urea directly proportional to the activity of Arginase II. Note: in the data most compounds retested in dose-response had high values. Type of assay: functional. Particulars: 33.3 µM.

Assay [7] has as its target T3, Proteasome subunit beta (Trypanosoma cruzi) (UniProt O96673).
T3 sequence (whole entry): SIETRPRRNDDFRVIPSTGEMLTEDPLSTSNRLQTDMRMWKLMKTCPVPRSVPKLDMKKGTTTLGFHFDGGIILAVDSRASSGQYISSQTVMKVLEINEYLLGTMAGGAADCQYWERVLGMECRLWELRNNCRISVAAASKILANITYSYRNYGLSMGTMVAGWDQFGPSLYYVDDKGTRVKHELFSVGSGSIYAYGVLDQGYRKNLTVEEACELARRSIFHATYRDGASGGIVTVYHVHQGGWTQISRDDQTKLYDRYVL
The assay is described as follows: Trypanosoma cruzi proteasome chymotrypsin-like activity (TcProtChymo) assay. Note: in the data most compounds retested in dose-response had high values. Format: functional. To be noted: 9.37 µM.

The species entered for assay [8] is Homo sapiens. The assay is described as follows: To identify inhibition of the IFN signalling (Jak-Stat) pathway via expression of an eGFP reporter gene under the control of an IFN-stimulated response element (ISRE) containing MxA promoter. To be noted: 30 µM. Type of assay: functional.
The target of assay [9] is T4, Tyrosyl-tRNA synthetase, putative (Trypanosoma cruzi (strain CL Brener)) (UniProt Q4DSP6).
T4 sequence (whole entry): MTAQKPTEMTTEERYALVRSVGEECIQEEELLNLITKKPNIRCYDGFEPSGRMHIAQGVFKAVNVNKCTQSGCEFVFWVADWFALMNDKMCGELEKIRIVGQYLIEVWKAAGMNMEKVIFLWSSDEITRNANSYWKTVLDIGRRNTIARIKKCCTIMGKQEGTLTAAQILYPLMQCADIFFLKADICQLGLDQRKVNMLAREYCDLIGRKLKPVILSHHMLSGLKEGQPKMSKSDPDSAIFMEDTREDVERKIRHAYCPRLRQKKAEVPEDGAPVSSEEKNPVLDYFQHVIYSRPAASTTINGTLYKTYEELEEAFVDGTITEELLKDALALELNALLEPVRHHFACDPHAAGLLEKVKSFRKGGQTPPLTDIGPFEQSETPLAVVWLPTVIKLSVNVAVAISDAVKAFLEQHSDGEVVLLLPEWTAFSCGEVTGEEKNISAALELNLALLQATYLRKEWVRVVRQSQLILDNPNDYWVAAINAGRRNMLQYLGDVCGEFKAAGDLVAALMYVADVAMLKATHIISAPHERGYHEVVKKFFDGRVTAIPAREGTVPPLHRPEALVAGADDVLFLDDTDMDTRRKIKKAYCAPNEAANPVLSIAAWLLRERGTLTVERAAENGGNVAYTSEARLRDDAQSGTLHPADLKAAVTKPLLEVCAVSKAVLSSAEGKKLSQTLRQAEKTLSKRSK
In words: Trypanosoma cruzi tyrosyl tRNA synthetase (TcYRS) _High Tyrosine SOP. Note: in the data most compounds retested in dose-response had high values. Format: functional. Particulars: 30 µM.

Assay [10] addresses T4, Tyrosyl-tRNA synthetase, putative (Trypanosoma cruzi (strain CL Brener)). In words: Trypanosoma cruzi tyrosyl tRNA synthetase (TcYRS) SOP. Type of assay: functional. To be noted: 30 µM.
In assay [11] the target is Chromo domain-containing protein 1 (Saccharomyces cerevisiae (strain ATCC 204508 / S288c) (Baker's yeast)) (UniProt P32657). The assay is described as follows: ScCHD-1 Enzyme Inhibition Assay. Note: in the data most compounds retested in dose-response had high values. Type of assay: functional. Particulars: 30 µM.
Chain of Chromo domain-containing protein 1 (Saccharomyces cerevisiae (strain ATCC 204508 / S288c) (Baker's yeast)) (P32657 whole entry, the tested form may be a part): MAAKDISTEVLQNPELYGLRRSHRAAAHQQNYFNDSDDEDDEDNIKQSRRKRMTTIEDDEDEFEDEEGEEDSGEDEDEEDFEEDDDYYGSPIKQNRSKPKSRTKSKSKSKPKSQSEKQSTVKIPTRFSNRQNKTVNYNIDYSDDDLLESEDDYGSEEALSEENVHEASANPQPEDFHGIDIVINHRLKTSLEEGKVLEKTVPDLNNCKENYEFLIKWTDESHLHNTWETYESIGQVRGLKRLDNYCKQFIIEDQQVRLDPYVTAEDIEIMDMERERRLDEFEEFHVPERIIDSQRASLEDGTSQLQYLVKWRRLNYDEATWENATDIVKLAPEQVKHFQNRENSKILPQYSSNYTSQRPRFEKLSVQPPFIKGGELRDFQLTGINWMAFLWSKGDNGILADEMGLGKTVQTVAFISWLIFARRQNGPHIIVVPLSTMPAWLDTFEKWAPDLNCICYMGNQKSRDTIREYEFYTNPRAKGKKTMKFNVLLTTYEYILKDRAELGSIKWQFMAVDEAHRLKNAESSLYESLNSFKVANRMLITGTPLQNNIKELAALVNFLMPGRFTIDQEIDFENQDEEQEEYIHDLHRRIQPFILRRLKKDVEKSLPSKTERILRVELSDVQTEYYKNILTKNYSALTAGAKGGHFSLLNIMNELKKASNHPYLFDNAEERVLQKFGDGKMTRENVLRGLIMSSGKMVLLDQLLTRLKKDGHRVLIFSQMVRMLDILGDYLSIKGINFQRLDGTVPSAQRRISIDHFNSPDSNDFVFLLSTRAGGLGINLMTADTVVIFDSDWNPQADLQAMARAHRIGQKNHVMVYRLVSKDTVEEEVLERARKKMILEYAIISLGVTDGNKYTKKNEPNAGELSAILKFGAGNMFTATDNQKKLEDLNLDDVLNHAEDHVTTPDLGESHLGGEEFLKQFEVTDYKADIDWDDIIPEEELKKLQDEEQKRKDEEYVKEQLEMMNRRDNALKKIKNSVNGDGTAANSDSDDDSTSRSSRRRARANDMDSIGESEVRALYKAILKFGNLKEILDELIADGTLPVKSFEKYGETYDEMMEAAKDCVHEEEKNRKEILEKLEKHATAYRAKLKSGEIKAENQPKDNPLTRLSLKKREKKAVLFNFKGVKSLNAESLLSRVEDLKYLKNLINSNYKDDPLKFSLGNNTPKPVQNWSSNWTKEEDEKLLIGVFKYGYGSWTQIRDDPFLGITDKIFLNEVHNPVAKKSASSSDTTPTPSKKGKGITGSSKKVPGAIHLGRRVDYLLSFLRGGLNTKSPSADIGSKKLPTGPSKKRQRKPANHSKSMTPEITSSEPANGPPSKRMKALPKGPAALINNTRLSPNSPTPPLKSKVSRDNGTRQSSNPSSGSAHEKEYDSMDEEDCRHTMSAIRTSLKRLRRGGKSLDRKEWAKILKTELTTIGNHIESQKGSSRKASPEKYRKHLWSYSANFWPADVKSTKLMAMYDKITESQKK

Chain of Protein translocase subunit SecA (Escherichia coli (strain K12)) (P10408 whole entry): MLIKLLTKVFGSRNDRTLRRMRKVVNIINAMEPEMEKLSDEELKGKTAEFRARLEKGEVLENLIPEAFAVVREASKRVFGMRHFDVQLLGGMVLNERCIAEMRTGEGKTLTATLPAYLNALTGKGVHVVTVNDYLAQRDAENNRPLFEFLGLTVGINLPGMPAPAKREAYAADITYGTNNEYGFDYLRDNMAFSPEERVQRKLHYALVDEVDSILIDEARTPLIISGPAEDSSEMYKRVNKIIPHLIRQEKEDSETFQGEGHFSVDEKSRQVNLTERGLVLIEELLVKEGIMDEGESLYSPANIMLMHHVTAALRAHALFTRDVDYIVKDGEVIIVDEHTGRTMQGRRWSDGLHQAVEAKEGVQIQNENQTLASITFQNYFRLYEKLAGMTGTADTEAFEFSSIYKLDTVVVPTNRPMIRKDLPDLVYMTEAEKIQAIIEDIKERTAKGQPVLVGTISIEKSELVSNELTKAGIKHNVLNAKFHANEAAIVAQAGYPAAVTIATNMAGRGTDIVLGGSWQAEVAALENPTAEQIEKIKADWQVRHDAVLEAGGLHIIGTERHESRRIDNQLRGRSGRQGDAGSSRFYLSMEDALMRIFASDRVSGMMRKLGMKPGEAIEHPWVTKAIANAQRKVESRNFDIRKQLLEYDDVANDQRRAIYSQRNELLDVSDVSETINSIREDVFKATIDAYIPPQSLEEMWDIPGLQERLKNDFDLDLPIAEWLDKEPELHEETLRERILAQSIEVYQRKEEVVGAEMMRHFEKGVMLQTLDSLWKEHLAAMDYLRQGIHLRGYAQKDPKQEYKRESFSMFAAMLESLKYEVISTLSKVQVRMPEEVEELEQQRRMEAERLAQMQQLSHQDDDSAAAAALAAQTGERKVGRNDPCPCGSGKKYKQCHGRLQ

For the molecule `COCCN1CCN(CCCS(=O)(=O)c2ccccc2)CC1C` (centres undefined), the Percent Effect in assay [1] was -1.14%; in assay [2], -5.41%; in assay [3], -5.83%; in [4], 0.945%; in [5] it was 6.22%; in assay [6] it was 0.554%. The Percent Effect is 4.13% in assay [7]; -19.8% in assay [8]; 4.95% in [9]; 1.22% in assay [10]; -0.0339% in assay [11].

In the case of `Cc1nc[nH]c1CN1C[C@@H]2CC[C@H](C1)N(C(=O)CCc1cnn(C)c1)C2`, the Percent Effect in assay [1] was -1.58%; in assay [2], 6.94%; in [3] it was -9.43%; in assay [4], 16.8%; in [5], 4.96%; in [6] it was 29.1%. Also, the Percent Effect in assay [7] is 5.09%; in assay [8], -11.8%; in [9], 2.1%; in [10] it was 7.69%; in [11], -1%.

As for `O=C1C(NS(=O)(=O)c2cc(F)cc(F)c2)CCN1Cc1ccccc1` (centres undefined), the Percent Effect in [1] is -4.38%; in [2] it was 12.7%; in [3], -1.14%; in assay [4], -3.2%; in [5], 6.52%; in [6], 1.52%. The Percent Effect in assay [7] was 13.7%; in assay [8], 0.58%; in assay [9], 6.4%; in [10], 1.27%; in assay [11] it was -7.02%.

Take `Cn1nccc1C(=O)N1CCOC(Cc2cccc(C(F)(F)F)c2)C1` (centres undefined): the Percent Effect in assay [1] was -6%; in [2] it was 0%; in [3] it was 0.696%; in assay [4], -3.79%; in [5] it was -3.99%; in [6] it was -0.521%. Also, the Percent Effect amounted to 4.18% in assay [7]; 12.7% in assay [8]; 3.83% in [9]; 3.7% in assay [10]; 2.23% in [11].

Turning to `CO[C@@H]1CCN(Cc2cnn(C)c2)[C@@H]2CN(Cc3ccco3)C[C@@H]21`, the Percent Effect in [1] is -5.25%; in assay [2], 4%; in assay [3] it was 5.3%; in assay [4], 4.49%; in assay [5], -1.38%; in [6], -0.528%. Further, the Percent Effect in assay [7] was 11.8%; in assay [8] it was -13.9%; in assay [9] it was 0%; in assay [10], 2.56%; in assay [11] it was -0.166%.

As to `COc1c(CNCC(c2cccc(F)c2)N(C)C)c(C(C)C)nn1C` (centres undefined), the Percent Effect in [1] is -2.21%; in assay [2] it was 5.2%; in assay [3] it was -2.29%; in [4], -6.06%; in assay [5] it was 4.6%; in assay [6], -3.16%. In addition, the Percent Effect was 4.61% in assay [7]; 5.62% in [8]; 0% in [9]; 9.41% in assay [10]; -5.27% in assay [11].

In the case of `CCCS(=O)(=O)N1CCC2(CN(c3ccsc3)C(=O)CN2C)C1` (centres undefined), the Percent Effect in [1] was -3.95%; in assay [2], 8.11%; in assay [3], -1%; in assay [4], -0.171%; in assay [5], 2.34%; in assay [6], 5.83%. For the same molecule, the Percent Effect is 10.6% in assay [7]; -4.15% in [8]; 9.9% in [9]; 6.1% in assay [10]; -1.58% in [11].

In the case of `Cc1nc(CN2CCCC(N(C)Cc3c(C)noc3C)C2)no1` (centres undefined), the Percent Effect in [1] was -2.99%; in [2], -15.6%; in assay [3], -0.475%; in assay [4], -1.55%; in [5], 9.7%; in [6], -0.21%. Further, the Percent Effect in [7] is 16.6%; in assay [8] it was 6.79%; in assay [9], 1.91%; in assay [10], 9.41%; in assay [11] it was -22.6%.

Turning to `CCOCC1CN(C(=O)c2cccn2C)Cc2cnn(CC3CC3)c21` (centres undefined), the Percent Effect in assay [1] is -4.01%; in assay [2], 5.2%; in [3], -0.603%; in assay [4], 8.24%; in assay [5] it was 0.69%; in assay [6], -12.3%. For the same molecule, the Percent Effect is 3.48% in assay [7]; 6.88% in [8]; 11.6% in [9]; 16.7% in assay [10]; -8.59% in assay [11].
